Source: PubChem BioAssay (Tox21)
Where “and” joins values, the source holds several entries; their conditions need not be identical. Equal entries are not always repeated. Results filed as inconclusive are left out. Calls of active or inactive are those of the source. Unless noted, calls follow the shape of the full dose curve.
% is scaled to controls: 0 for no effect and ±100 for the full control effect.

Tested on: not listed separately
Test: p53 small molecule agonists, cell-based qHTS assay: qHTS cell viability counter screen (AID 1963581); also: nearly all actives have a fitted effect of over 45% in size
Settings: p53RE-bla HCT-116 viability, ATP luminescence, 16 h; series mostly up to 66 µM; activity change, negative = cytotoxicity: at the top concentration
Outline: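 p53RE-bla HCT-116 cells were exposed to compounds for 16 h at 37 C; after the beta-lactamase FRET read in the same wells, CellTiter-Glo was added and luminescence (intracellular ATP) read after 30 min at room temperature.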
For O=[N+]([O-])c1ccc(Oc2ccc([N+](=O)[O-])cc2)cc1, the “activity change, negative = cytotoxicity” value was 0% (inactive).
With CS(C)(=O)=O the “activity change, negative = cytotoxicity” value was 20.1% (inactive).
For CC(C)N=C(N)/N=C(\N)Nc1ccc(Cl)cc1, the “activity change, negative = cytotoxicity” value was -13.4% [at 30.3 µM] (inactive).
For CC(C)(C)c1ccc(O)c(C(C)(C)C)c1, the Potency was “inactive”.
In the case of Cc1ccc(N=Nc2c(O)ccc3ccccc23)c(C)c1, the “activity change, negative = cytotoxicity” value is reported as 0.0527% [at 30.3 µM] (inactive).
In the case of CCCOCCO, the Potency is reported as “inactive”.
For C=C(C)C(=O)NCCC[N+](C)(C)C, the “activity change, negative = cytotoxicity” value was -3.9% (inactive).
With CCCC(C)CCC(C)=O (stereo unspecified) the “activity change, negative = cytotoxicity” value was 5.89% (inactive).
For C1CN(CCOCCN2CCOCC2)CCO1, the “activity change, negative = cytotoxicity” value was 11.3% (inactive).
In the case of C=CCOCC(O)CO (stereo unspecified), the “activity change, negative = cytotoxicity” value is reported as -22.7% (inactive).
For CC(CCC(=O)O)C(=O)O (stereo unspecified), the “activity change, negative = cytotoxicity” value was 0.382% (inactive).

Tested on: not listed separately
Test: p53 small molecule agonists, cell-based qHTS assay (AID 1963582; active = well fitted activation curve with a large enough effect in the signal ratio in the repeat runs, not every such curve was filed as active; the % refers to the signal ratio)
Settings: HCT-116 p53RE-bla reporter, beta-lactamase FRET ratio, 16 h; series mostly up to 66 µM; activation: at the top concentration
Outline: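 p53RE-bla beta-lactamase reporter cells rested 5 h at 37 C/5% CO2, then received compounds in DMSO by pin transfer and were incubated 16 h at 37 C. LiveBLAzer B/G FRET substrate was loaded for 2 h at room temperature before fluorescence reading.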
For Nc1c(NC/C=C\COc2cc(CN3CCCCC3)ccn2)c(=O)c1=O, the activation was -1.45% [at 13.5 µM] (inactive).
With O=S(=O)(O)c1ccc2cc(O)c(S(=O)(=O)O)cc2c1 the “activation” value was 1.41% (inactive).
For COCCOCCOCCOCCOC, the “activation” value was 1.66% (inactive).
In the case of COCCOCCOCCOCCOCCO, the “activation” value is reported as -1.47% (inactive).
For CCCO, the “activation” value was 1.99% (inactive).
In the case of CC[N+](C)(C)c1cccc(O)c1, the “activation” value is reported as -0.589% [at 30.3 µM] (inactive).
With CCCCCCCN the “activation” value was -3.52% (inactive).
In the case of O=c1[nH]c(=O)c2cn[nH]c2[nH]1, the “activation” value is reported as -0.327% (inactive).
In the case of CCC(COC(=O)CCS)(COC(=O)CCS)COC(=O)CCS, the “activation” value is reported as -0.0783% (inactive).
With CCCCCCCC(=O)N(C)C the “activation” value was 4.24% (inactive).
With CCCCC(C)C(=O)O (stereo unspecified) the “activation” value was 1.32% (inactive).
With CCO[Si](CCCN=C=O)(OCC)OCC the “activation” value was -3.15% (inactive).
With CCCCCCCCO[C@@H]1O[C@H](CO)[C@@H](O)[C@H](O)[C@H]1O the “activation” value was 0.057% (inactive).
In the case of COc1ccc(N=[N+]([O-])c2ccc(OC)cc2)cc1, the “activation” value is reported as -2.65% (inactive).
In the case of Cc1cc(N)n(-c2ccccc2)n1, the “activation” value is reported as -3.67% (inactive).
With O=C1OC(=O)c2ccccc21 the “activation” value was -2.17% (inactive).
With OC[C@H]1O[C@H](O[C@H]2O[C@H](CO)[C@@H](O)[C@H](O)[C@H]2O)[C@H](O)[C@@H](O)[C@@H]1O the “activation” value was 0.229% (inactive).
In the case of CCSC(=O)N(CC)CC, the “activation” value is reported as -1.24% (inactive).
With CCCCC(=O)N(C)C the “activation” value was 2.18% (inactive).
With CC(=O)NC(Cc1ccccc1)C(=O)O (stereo unspecified) the “activation” value was 0.239% [at 30.3 µM] (inactive).
For C/C=C/C(=O)C1=C(C)C=CCC1(C)C, the “activation” value was 0.376% (inactive).
For NS(=O)(=O)c1ccccc1OC(F)(F)F, the “activation” value was 0.776% (inactive).
For CC(=O)Oc1ccccc1C(=O)Nc1ncc([N+](=O)[O-])s1, the “activation” value was 10.7% (inactive).
For CC(=O)CC/C=C(\C)CC/C=C(\C)CC/C=C(\C)CCC=C(C)C, the “activation” value was -3.98% [at 30.3 µM] (inactive).
With CCOC(C)(C)C the “activation” value was -1.54% (inactive).
In the case of O=Cc1cccc([N+](=O)[O-])c1, the “activation” value is reported as 2.46% (inactive).
For CC(C)CC(O)Cc1ccccc1 (stereo unspecified), the “activation” value was 0.144% (inactive).
In the case of CC(=O)OCCN(CCOC(C)=O)c1ccc(N=Nc2ccc([N+](=O)[O-])cc2C#N)cc1, the “activation” value is reported as -4.9% (inactive).

Biological target: 5-hydroxytryptamine receptor 2A (Homo sapiens) (UniProt P28223)
Sequence (P28223 whole entry, looked up): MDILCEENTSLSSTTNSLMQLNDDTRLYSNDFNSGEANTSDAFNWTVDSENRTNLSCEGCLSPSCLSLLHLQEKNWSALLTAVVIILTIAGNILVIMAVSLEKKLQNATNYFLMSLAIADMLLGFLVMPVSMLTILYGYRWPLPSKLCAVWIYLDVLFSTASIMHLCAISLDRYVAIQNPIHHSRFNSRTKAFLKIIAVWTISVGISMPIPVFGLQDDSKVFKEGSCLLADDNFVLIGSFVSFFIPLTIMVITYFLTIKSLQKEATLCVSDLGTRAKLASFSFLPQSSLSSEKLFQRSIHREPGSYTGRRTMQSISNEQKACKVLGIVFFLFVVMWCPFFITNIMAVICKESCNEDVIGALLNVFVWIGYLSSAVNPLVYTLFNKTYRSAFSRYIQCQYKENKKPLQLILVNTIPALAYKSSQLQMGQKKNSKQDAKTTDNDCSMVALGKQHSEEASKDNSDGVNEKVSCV
Test: 5-hydroxytryptamine receptor 2A (HTR2A) small molecule antagonists, cell-based qHTS assay (AID 1963586); also: nearly all actives have a fitted effect of over 45% in size; also: potency is read from the fitted curve at half-maximal effect
Settings: HTR2A-CHO cells, DOI-induced calcium flux, fluorescence; series mostly up to 61.5 µM; activity, negative = inhibition: at the top concentration
Outline: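 Antagonist-mode intracellular calcium assay: DOI (4 nM) added after 5 min compound pre-incubation at room temperature to dye-loaded HTR2A-CHO cells. Fluorescence followed for 3 min, sampled every second.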
In the case of Nc1c(NC/C=C\COc2cc(CN3CCCCC3)ccn2)c(=O)c1=O, the activity, negative = inhibition is reported as -23.4% [at 12.7 µM] (inactive).
With O=S(=O)(O)c1ccc2cc(O)c(S(=O)(=O)O)cc2c1 the “activity, negative = inhibition” value was 11% (inactive).
For COCCOCCOCCOCCOC, the “activity, negative = inhibition” value was -19.1% (inactive).
For COCCOCCOCCOCCOCCO, the “activity, negative = inhibition” value was -3.69% (inactive).
In the case of CCCO, the “activity, negative = inhibition” value is reported as -0.608% (inactive).
For CC[N+](C)(C)c1cccc(O)c1, the “activity, negative = inhibition” value was 4.2% [at 28.5 µM] (inactive).
In the case of CCCCCCCN, the “activity, negative = inhibition” value is reported as 1.61% (inactive).
With O=c1[nH]c(=O)c2cn[nH]c2[nH]1 the “activity, negative = inhibition” value was -8.74% (inactive).
For CCC(COC(=O)CCS)(COC(=O)CCS)COC(=O)CCS, the “activity, negative = inhibition” value was 7.16% (inactive).
In the case of CC(C)(C)c1ccc(O)c(C(C)(C)C)c1, the Potency is reported as 23.7 µM (active).
For CCCCCCCC(=O)N(C)C, the “activity, negative = inhibition” value was 3.66% (inactive).
With CCCCC(C)C(=O)O (stereo unspecified) the “activity, negative = inhibition” value was -9.56% (inactive).
In the case of CCO[Si](CCCN=C=O)(OCC)OCC, the “activity, negative = inhibition” value is reported as 9.43% (inactive).
With CCCCCCCCO[C@@H]1O[C@H](CO)[C@@H](O)[C@H](O)[C@H]1O the “activity, negative = inhibition” value was 13.4% (inactive).
For Cc1ccc(N=Nc2c(O)ccc3ccccc23)c(C)c1, the “activity, negative = inhibition” value was 12.7% [at 28.5 µM] (inactive).
In the case of CCCOCCO, the Potency is reported as “inactive”.
With COc1ccc(N=[N+]([O-])c2ccc(OC)cc2)cc1 the “activity, negative = inhibition” value was 1.96% (inactive).
In the case of Cc1cc(N)n(-c2ccccc2)n1, the “activity, negative = inhibition” value is reported as 5.03% (inactive).
With O=C1OC(=O)c2ccccc21 the “activity, negative = inhibition” value was 17.8% (inactive).
In the case of OC[C@H]1O[C@H](O[C@H]2O[C@H](CO)[C@@H](O)[C@H](O)[C@H]2O)[C@H](O)[C@@H](O)[C@@H]1O, the “activity, negative = inhibition” value is reported as -29% (inactive).
For CCSC(=O)N(CC)CC, the “activity, negative = inhibition” value was 10.2% (inactive).
In the case of CCCCC(=O)N(C)C, the “activity, negative = inhibition” value is reported as 35.1% (inactive).
With CC(=O)NC(Cc1ccccc1)C(=O)O (stereo unspecified) the “activity, negative = inhibition” value was 3.2% [at 28.5 µM] (inactive).
In the case of C/C=C/C(=O)C1=C(C)C=CCC1(C)C, the “activity, negative = inhibition” value is reported as 1.5% (inactive).
With NS(=O)(=O)c1ccccc1OC(F)(F)F the “activity, negative = inhibition” value was 3.6% (inactive).
For CC(=O)Oc1ccccc1C(=O)Nc1ncc([N+](=O)[O-])s1, the Potency was “inactive”.
With C1CN(CCOCCN2CCOCC2)CCO1 the “activity, negative = inhibition” value was -0.174% (inactive).
In the case of CC(=O)CC/C=C(\C)CC/C=C(\C)CC/C=C(\C)CCC=C(C)C, the “activity, negative = inhibition” value is reported as -63.1% [at 28.5 µM] (inactive).
In the case of CC(CCC(=O)O)C(=O)O (stereo unspecified), the “activity, negative = inhibition” value is reported as 28.3% (inactive).
For CCOC(C)(C)C, the “activity, negative = inhibition” value was 13.5% (inactive).
For O=Cc1cccc([N+](=O)[O-])c1, the “activity, negative = inhibition” value was 1.13% (inactive).
In the case of CC(C)CC(O)Cc1ccccc1 (stereo unspecified), the “activity, negative = inhibition” value is reported as 1.01% (inactive).
For CC(=O)OCCN(CCOC(C)=O)c1ccc(N=Nc2ccc([N+](=O)[O-])cc2C#N)cc1, the “activity, negative = inhibition” value was 0.296% (inactive).

Biological target: 5-hydroxytryptamine receptor 2A (Homo sapiens) (UniProt P28223)
Test: 5-hydroxytryptamine receptor 2A (HTR2A) small molecule agonists, cell-based qHTS assay (AID 1963587); also: nearly all actives have a fitted effect of over 30% in size; also: potency is read from the fitted curve at half-maximal effect
Settings: HTR2A-CHO cells, calcium flux fluorescence, agonist mode; series mostly up to 76.8 µM; activation: at the top concentration
Outline: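 CHO cells stably expressing human HTR2A, plated 18 h, loaded with calcium dye 1 h at 37 C. Agonist mode: compounds added and intracellular calcium fluorescence recorded kinetically for 2 min at 1 sec intervals.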
For Nc1c(NC/C=C\COc2cc(CN3CCCCC3)ccn2)c(=O)c1=O, the activation was 1.98% [at 15.9 µM] (inactive).
With O=S(=O)(O)c1ccc2cc(O)c(S(=O)(=O)O)cc2c1 the “activation” value was 0.0845% (inactive).
For COCCOCCOCCOCCOC, the “activation” value was -0.812% (inactive).
With COCCOCCOCCOCCOCCO the “activation” value was 1.58% (inactive).
In the case of CCCO, the “activation” value is reported as -1.26% (inactive).
With O=[N+]([O-])c1ccc(Oc2ccc([N+](=O)[O-])cc2)cc1 the “activation” value was -2.8% (inactive).
In the case of CC[N+](C)(C)c1cccc(O)c1, the “activation” value is reported as 7.94% [at 35.6 µM] (inactive).
For CCCCCCCN, the “activation” value was 0.788% (inactive).
With CS(C)(=O)=O the “activation” value was 0.63% (inactive).
In the case of O=c1[nH]c(=O)c2cn[nH]c2[nH]1, the “activation” value is reported as -0.858% (inactive).
In the case of CCC(COC(=O)CCS)(COC(=O)CCS)COC(=O)CCS, the “activation” value is reported as -0.0913% (inactive).
In the case of CC(C)N=C(N)/N=C(\N)Nc1ccc(Cl)cc1, the “activation” value is reported as -6.73% [at 35.6 µM] (inactive).
With CC(C)(C)c1ccc(O)c(C(C)(C)C)c1 the Potency was 34.5 µM (active) and 27.5 µM (active).
With CCCCC(C)C(=O)O (stereo unspecified) the “activation” value was -0.242% (inactive).
In the case of CCO[Si](CCCN=C=O)(OCC)OCC, the “activation” value is reported as -0.234% (inactive).
With CCCCCCCCO[C@@H]1O[C@H](CO)[C@@H](O)[C@H](O)[C@H]1O the “activation” value was 3.09% (inactive).
In the case of Cc1cc(N)n(-c2ccccc2)n1, the “activation” value is reported as 4.46% (inactive).
In the case of O=C1OC(=O)c2ccccc21, the “activation” value is reported as -0.935% (inactive).
With OC[C@H]1O[C@H](O[C@H]2O[C@H](CO)[C@@H](O)[C@H](O)[C@H]2O)[C@H](O)[C@@H](O)[C@@H]1O the “activation” value was 0.187% (inactive).
In the case of CCSC(=O)N(CC)CC, the “activation” value is reported as -0.182% (inactive).
For CCCCC(=O)N(C)C, the “activation” value was -1.12% (inactive).
In the case of C/C=C/C(=O)C1=C(C)C=CCC1(C)C, the “activation” value is reported as 6.57% (inactive).
For NS(=O)(=O)c1ccccc1OC(F)(F)F, the “activation” value was -1.56% (inactive).
In the case of CC(=O)Oc1ccccc1C(=O)Nc1ncc([N+](=O)[O-])s1, the Potency is reported as “inactive”.
For CC(=O)CC/C=C(\C)CC/C=C(\C)CC/C=C(\C)CCC=C(C)C, the “activation” value was 1.93% [at 35.6 µM] (inactive).
For C=CCOCC(O)CO (stereo unspecified), the “activation” value was -0.422% (inactive).
In the case of CCOC(C)(C)C, the “activation” value is reported as -1.4% (inactive).
With O=Cc1cccc([N+](=O)[O-])c1 the “activation” value was -2.94% (inactive).
For CC(C)CC(O)Cc1ccccc1 (stereo unspecified), the “activation” value was 0.202% (inactive).
